# Pf growth 48h: Primary qHTS for delayed death inhibitors of the malarial parasite plastid, 48 hour incubation | hit rate 5.9% among 310,000 | P. falciparum luciferase growth in erythrocytes, 48 h | AID 504832, 2011 | Potency, µM (series often up to 28.7 µM), for the others: at the top dose activity change, negative = inhibition, actives largely listed as inhibitors; further: potency means the concentration at half of the fitted maximal effect; on the % scale 0 is the no-effect control and ±100 the full control effect
#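 Erythrocytes infected with P. falciparum carrying an integrated firefly luciferase reporter (2% hematocrit, 0.1% parasitemia final) were exposed to compounds in RPMI 1640 with 0.5% Albumax at 37 C, 5% CO2. Growth inhibition was scored as reduced luminescence.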
# HCV inh: qHTS Assay for Inhibitors of Hepatitis C Virus (HCV); Huh7.5.1 HCVcc-Cre infection, luciferase reporter, 44 h; Potency, µM (highest dose often 41.8 µM), for inactives: at the top dose activity change, negative = inhibition, most hits filed as inhibitors; hit rate 3.4% among 340,000; AID 651820, 2012; further: potency means the concentration at half of the fitted maximal effect; on the % scale 0 is the no-effect control and ±100 the full control effect
#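 Compounds are dispensed onto cells plated 4 h earlier at 1,000 per well, with HCVcc-Cre virus (about 0.5 moi) added next. Following 44 h of culture, luminescent signal is measured for 15 sec after 15 min with substrate at room temperature.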
# Pf growth 96h: Primary qHTS for delayed death inhibitors of the malarial parasite plastid, 96 hour incubation; P. falciparum luciferase reporter growth, 96 h; Potency, µM (titrated, usually from 28.7 µM), inactives show at the highest dose activity change, negative = inhibition, usual class: inhibitors; hit rate 6.9% among 320,000; further: potency means the concentration at half of the fitted maximal effect; on the % scale 0 is the no-effect control and ±100 the full control effect
#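 Two parasite generations (96 h, 37 C, 5% CO2) of compound exposure in infected erythrocytes (0.05% parasitemia, 2% hematocrit). Luciferase-reporter P. falciparum; decreased luminescence indicates inhibited growth, aimed at apicoplast-acting delayed death.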
# Shiga toxin inh: A qHTS for Small Molecule Inhibitors of Shiga Toxin. inhibition, % at 38.7 µM. hit rate 9.2% among 290,000. Vero cells, Shiga toxin protein synthesis inhibition reporter; in the data active means inhibition mostly above about 28%, no sharp cut-off; inactive means mostly below about 43%; further: 0% is about no effect
# CHX counter: Cycloheximide Counterscreen for Small Molecule Inhibitors of Shiga Toxin. cell reporter, cycloheximide protein synthesis inhibition counterscreen. AID 2314, 2010. hit rate 12% among 300,000. max response, %; in the data active means max response mostly above about 13%, no sharp cut-off; inactive means mostly below about 14%; further: read at 38.3 µM for the half of the compounds with a filed dose; 0% is about no effect
# HCMV antiviral: qHTS Assay for inhibitors of the human cytomegalovirus (HCMV); HFF cells, HCMV-luciferase reporter, 72 h; active compounds read low; activity change, negative = inhibition, % at 57.5 µM; hit rate 4.5% among 410,000; in the data active means activity change below about -60%; inconclusive means no clear call, values can overlap the other calls; inactive means above about -39%; further: on the % scale 0 is the no-effect control and ±100 the full control effect
#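 Human foreskin fibroblasts infected with luciferase-reporter HCMV at MOI 1 PFU/cell, compounds at two doses. Luciferase measured 72 h post infection; normalized to buffer-only basal and Salinomycin (10uM) controls.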
# Numbers without * were called inactive; ? = inconclusive; . = no result shown; [ ] = remark or other dose. Only some compounds are listed: those with a hit (about 21% of all), similar ones and a draw of the others. Unless noted, the call rests on the fitted dose curve; in most records, active means well fitted inhibition curve with a large enough effect; inconclusive means small, poorly fitted or top-dose-only effect, or another doubt; inactive means no such curve, though single readings can be large or run the other way.
SMILES,Pf growth 48h,HCV inh,Pf growth 96h,Shiga toxin inh,CHX counter,HCMV antiviral
CC/C(=N\NC(=O)c1nnn(-c2nonc2N)c1-c1cccs1)c1ccccc1,32.4%,-11.9%,-0.8%,-3.2,-1.5,?
Cc1ccccc1Cn1nnc(-c2ccc3c(c2)OCO3)n1,58.1%,?,-20.3%,53.9*,48.6*,69.1
CCC(CC)c1nnc(NC(=O)c2ccco2)s1,28.1%,14.2%,59.4%,31.9,13.4,19.8
Cc1nnc(NC(=O)CSc2nccn2-c2ccc(F)cc2)s1,?,?,?,58.6*,44.0*,56.9
CCN(CC)Cc1c(O)ccc2c(=O)c(Oc3ccccc3OC)coc12,-3.1%,6.4%,0.0%,54.5,-9.7,-61.5*
C#CCSc1nnnn1-c1cccc(Cl)c1,35.6%,25.1µM*,-1.4%,-9.1,-1.2,-4.9
COc1cccc(CNC(=O)c2ccc(-c3nc(CSc4ccccc4)c(C)o3)cc2)c1,.,.,.,.,.,8.9
CN(C)S(=O)(=O)c1ccc(C(=O)NCCc2ccco2)cc1,72.6%,-1.6%,74.4%,63.3*,24.7*,45.1
Cc1ccc(C(=O)NC2CCCCCC2)o1,17.2%,-18.4%,.,39.8*,20.5*,11.6
COc1ccc2cc(OCC(=O)NNC(=O)Nc3ccc(C(C)=O)cc3)ccc2c1,-3.9%,-6.6%[8.37 µM],22.4%,48.5,20.7*,51.5
COc1ccc(N(CC(=O)N2CCc3ccccc3C2)S(=O)(=O)c2ccc(C)cc2)cc1Cl,.,.,.,.,.,-17.5
COc1ccccc1-c1nnc(SCc2nc3ccccc3[nH]2)n1C,-10.8%,-0.2%,.,-4.2,-2.4,53.5
COc1ccc(Nc2oc(COc3ccc(C)cc3)nc2C#N)cc1,?,?,76.5%,41.1*,16.3,?
Cc1cccc(N2C(N)=NC(N)=NC23CCCCC3)c1,2.08µM*,4.4%,?,9.3,0.8,-28.7
CSc1ncc(CN2CCc3c([nH]c4ccccc34)C2c2cccc(O)c2)cn1 (centres undefined),4.15µM*,-16.2%,-52.5%,-6.9,1.0,-21.8
Cc1csc(SCC(=O)Nc2sccc2C(N)=O)n1,293.6%,15.9%,269.8%,67.9*,36.3*,109.6
CCOC(=O)NCc1ccc2c(c1)cc(C)n2C,-7.0%,6.2%,-0.2%,22.9,15.0*,-10.1
Cc1cc(=O)c2ccccc2n1Cc1ccccc1,-4.3%,12.6µM*,?,-13.6,11.7,-69.8*
CCN1CCN(Cc2c(O)ccc3c(=O)c(-c4ccccc4OC)coc23)CC1,?,14.4%,.,-8.1,-3.1,-24.3
c1csc(-c2ccc3ccccc3n2)c1,116.8%,2.7%,-1.8%[5.75 µM],89.6,33.4*,14.1
CCn1cc(C(=O)Nc2ccc(F)c(F)c2)cn1,43.6%,9.3%,23.7%,60.0*,10.7*,71.2
CN(C)CCCNC(=O)C(=O)NCC1CCCO1 (centres undefined),-24.4%,17.6%,32.3%,12.3,-2.7,56.4
O=C1CN(C(=O)COc2ccc(Br)cc2F)c2ccccc2N1,5.86µM*,-1.2%,8.28µM*,2.7,0.4,-21.1
CCCc1cc(=O)[nH]c(SCC(=O)N2CCN(S(=O)(=O)c3ccccc3)CC2)n1,-8.8%,1.3%,?,-5.4,-2.3,7.4
Clc1ccc(-c2nnc(-c3ccccc3)o2)cn1,45.2%,-0.4%,34.0%,7.2,11.3*,335.6
SMILES,Pf growth 48h,HCV inh,Pf growth 96h,Shiga toxin inh,CHX counter,HCMV antiviral
O=S(=O)(c1ccc(Oc2ccc(S(=O)(=O)N3CCOCC3)cc2)cc1)N1CCOCC1,-12.2%,?,?,44.6,-1.3,-65.8*
O=C1C(=O)N(C2CCN(S(=O)(=O)c3ccc(F)cc3)CC2)CCN1Cc1ccccc1,.,.,.,.,.,11.2
Cc1ccc(CNS(=O)(=O)c2c(C)[nH]c(C)c2C(=O)N2CCCCC2)o1,-7.7%,17.8%,13.1µM*,17.0,1.9,-29.2
O=C(CCN1CCCCC1)c1ccccc1,.,-5.9%,-8.8%,0.2,16.3,-26.3
Cc1ccc(NS(=O)(=O)c2ccc(C(=O)NCC(c3ccco3)N(C)C)cc2)cc1 (centres undefined),-4.0%,-3.0%,11.8%,-35.8,2.0,14.9
COc1ccc(C2c3ccc(O)cc3Oc3ncn(CCN4CCOCC4)c(=N)c32)cc1 (centres undefined),?,11.2%,-27.4%,-9.0,-2.4,-6.1
COC(=O)c1c(-c2cccs2)csc1NC(=O)COc1ccc(C(C)C)cc1,.,.,.,.,.,-33.5
O=C(/C=C/c1cccs1)NNC(=O)c1ccccc1,99.4%,12.0%,127.7%,.,.,103.8
Cc1cccc(C(=O)NC2=NCCS2)c1,146.3%,-4.7%,29.4%,56.4*,35.3*,20.0
Cc1c(C)c2ccc(O)c(CN3CCCC3)c2oc1=O,?,5.2%,?,-9.3,-6.3,30.9
Cc1ccc(C(=O)CCC2CCCCC2=O)cc1 (centres undefined),.,5.2%,139.8%,101.5*,33.1*,8.3
Cc1ccc(C(=O)NC(CCc2ccccc2)C(=O)O)cc1 (centres undefined),.,-3.8%,.,.,.,8.8

# From PubChem BioAssay
